# Source: PubChem (National Center for Advancing Translational Sciences (NCATS))
# TDP1 cell noCPT – qHTS for Inhibitors of human tyrosyl-DNA phosphodiesterase 1 (TDP1): qHTS in cells in absence of CPT. DT40 Tdp1-/- hTDP1 cells, no CPT, ATP luminescence, 48 h. Potency, µM (doses to about 46.2 µM), without a hit: at the top dose activity change, negative = growth inhibition, actives largely listed as inhibitors. hit rate 15% among 420,000; further: potency means the concentration at half of the fitted maximal effect; on the % scale 0 is the no-effect control and ±100 the full control effect; nearly all actives have a fitted effect of over 55% in size
#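 Stably hTDP1-transfected Tdp1-null chicken DT40 cells were treated with library compounds minus camptothecin and grown for at least 48 hr at 37 °C, after which cellular ATP was quantified by luminescence.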
# TGFb SMAD3 inh – blocks TGF-b signaling; HepG2 CAGA-GFP TGF-b/SMAD3 reporter, GFP fluorescence, 18 h; TGF-beta stimulated, 500 pg/mL final; Potency, µM (top dose mostly 46.1 µM), inactives show at the top dose activity, negative = inhibition, usual class: inhibitors; hit rate 1.2% among 410,000; AID 588855; further: potency means the concentration at half of the fitted maximal effect; on the % scale 0 is the no-effect control and ±100 the full control effect; nearly all actives have a fitted effect of over 65% in size
#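 Inhibition of TGF-beta-driven CAGA-GFP reporter expression in HEPG2 cells is measured by cellular GFP fluorescence after 18 h stimulation with 500 pg/mL recombinant TGF-beta in 1% FBS medium at 37 degrees C.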
# TDP1 cell CPT – DT40-hTDP1 cell growth loss with CPT; Potency, µM (highest dose often 46.2 µM), inactives show at the highest dose activity change, negative = growth inhibition, most hits filed as inhibitors; AID 686979; chicken DT40 Tdp1-/-;hTDP1 cells + 20 nM CPT, ATP luminescence, 48 h; hit rate 12% among 420,000; further: potency means the concentration at half of the fitted maximal effect; on the % scale 0 is the no-effect control and ±100 the full control effect; nearly all actives have a fitted effect of over 55% in size
#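 Chicken DT40 Tdp1-/- cells stably complemented with human TDP1 were seeded at 400 cells/well in medium containing 20 nM camptothecin, exposed to pin-transferred compounds, and grown at 37 °C for at least 48 hr. Viability was read as ATP luminescence.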
# TDP1 inh – TDP1 (human) enzyme inhibition; hit rate 0.28% among 350,000; recombinant TDP1, AlphaScreen DNA substrate cleavage; Q9NUW8; AID 485290; Potency, µM (doses to about 130 µM), for inactives: at the top dose activity change, negative = inhibition, actives largely listed as inhibitors; further: potency means the concentration at half of the fitted maximal effect; on the % scale 0 is the no-effect control and ±100 the full control effect; nearly all actives have a fitted effect of over 40% in size
# Target sequence (Q9NUW8 whole entry, looked up): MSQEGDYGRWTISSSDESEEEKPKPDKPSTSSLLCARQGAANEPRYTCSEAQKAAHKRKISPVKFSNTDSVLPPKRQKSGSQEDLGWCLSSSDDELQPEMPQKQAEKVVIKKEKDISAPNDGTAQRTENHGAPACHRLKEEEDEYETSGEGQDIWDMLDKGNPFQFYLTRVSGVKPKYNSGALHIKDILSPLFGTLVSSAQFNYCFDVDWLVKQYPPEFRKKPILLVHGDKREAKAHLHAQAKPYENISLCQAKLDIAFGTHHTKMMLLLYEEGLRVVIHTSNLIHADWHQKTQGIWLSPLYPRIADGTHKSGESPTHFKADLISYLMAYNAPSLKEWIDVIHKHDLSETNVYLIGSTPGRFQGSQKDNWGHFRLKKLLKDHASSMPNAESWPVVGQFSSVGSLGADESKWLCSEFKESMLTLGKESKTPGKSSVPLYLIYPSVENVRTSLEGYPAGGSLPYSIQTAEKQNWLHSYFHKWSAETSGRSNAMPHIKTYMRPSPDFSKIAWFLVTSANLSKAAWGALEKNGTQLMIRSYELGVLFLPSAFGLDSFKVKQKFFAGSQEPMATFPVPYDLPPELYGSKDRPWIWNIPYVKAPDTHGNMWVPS
#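 Signal: AlphaScreen proximity between streptavidin donor and anti-FITC acceptor beads on intact substrate. Reaction: Tdp1 1 nM, substrate 15 nM final, 5 min RT after 15 min compound preincubation.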
# HepG2 tox – HepG2 cytotoxicity, counter-screen for TGF-b inhibitors; HepG2 CAGA-GFP viability, ATP luminescence, 18 h; Potency, µM (doses to about 46.1 µM), inactives show at the highest dose activity change, negative = cytotoxicity, hits mostly cytotoxic; hit rate 0.76% among 410,000; further: potency means the concentration at half of the fitted maximal effect
#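 HepG2 CAGA-GFP cells (1000/well, DMEM with 1% FBS) received compound, then TGF-beta at 500 pg/mL final, and were incubated 18 hours at 37 degrees C. Viability was read by CellTiter-Glo luminescence. Media-only wells were set as complete cell-killing and DMSO as no toxicity.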
# IL-1B inflam inh – inflammasome signaling inhibition, IL-1 beta readout; THP-1 LPS/ATP IL-1B secretion, AlphaLISA, 16 h; stronger effect = lower value; activity change, % at 57.5 µM; hit rate 4.7% among 360,000; in the data active means activity change below about -50%; inconclusive means mostly about -30% to -49%; further: on the % scale 0 is the no-effect control and ±100 the full control effect
#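 Secreted IL-1B measured by AlphaLISA bead assay after 16 h compound exposure of THP-1 cells; compounds (final up to 57.5 uM) added 1 h before LPS (250 ng/mL) and ATP (1.25 mM) stimulation; lower signal means less secretion.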
# * = called active by the depositor; i = inactive; ? = inconclusive; · = no result given; [ ] = dose if it differs, or a comment. Only some compounds are listed: those with a hit (about 19% of all), similar ones and a draw of the others. Unless noted, the call rests on the fitted dose curve; in most records, active means well fitted curve in the direction sought with a large enough effect; inconclusive means small, poorly fitted or top-dose-only effect, or another doubt; inactive means no such curve, though single readings can be large; an effect the other way counts as inactive or inconclusive.
SMILES,TDP1 cell noCPT,TGFb SMAD3 inh,TDP1 cell CPT,TDP1 inh,HepG2 tox,IL-1B inflam inh
O=[N+]([O-])c1cccc(-c2cc3ccccc3[nH]2)c1,-7%,-26%,-19%,4%,-18%,23
COc1ccc(C)cc1N(C)C(=O)CCc1nc(-c2ccccc2F)no1,?,?,18µM*,2%,-31%,·
COc1ccc(Cn2ccc3nc(C)c(C(=O)N4CCN(c5ccc(F)cc5)CC4)cc3c2=O)cc1,15µM*,-1%,23µM*,7%,-13%,·
COc1cc(OCc2ccccc2)c(C(=O)/C=C/c2ccc3c(c2)OCO3)c(OC)c1OC,?,-4%,?,·,-9%,-91*
COc1cc(NC(=O)CN(C)Cc2cccc(F)c2)c(C)cc1[N+](=O)[O-],21µM*,-7%,?,-1%,19%,3
COc1ccc(Oc2ncc3nc(C)c(=O)n(CCC#N)c3n2)cc1,-30%,·,8%,·,·,·
CCOC(=O)c1c(N)nn(C(=O)CC)c1-c1ccccc1,-26%,0%,-12%,-5%,15%,-1
O=C(CCl)NCCCN(C(=O)C(Cl)Cl)c1ccc([N+](=O)[O-])cc1,13µM*,?,9.2µM*,7%,13µM*,0
CC1=CC(=NOC(=O)c2cccc([N+](=O)[O-])c2)C=C(C)C1=O,12µM*,-7%,18µM*,-2%,-19%,-85*
CCc1ccc(NC(=O)CSc2nc(=O)n(Cc3ccco3)c3c2CCC3)cc1,?,?,?,8%,-25%,·
COCCn1c(=NC(=O)c2ccc3c(c2)OCCO3)sc2cc(C(=O)OC)ccc21,-23%,?,1%,5%,6%,·
Cc1ccc(C(=O)NCC(c2ccco2)N2CCCCC2)s1 (centres undefined),?,-4%,?,0%,-2%,12
CC(C)(C)c1ccc(C(=O)Nc2cccc(-n3cnnn3)c2)cc1,2.6µM*,15%,?,1%,-1%,-14
Cc1ccccc1C(=O)Nc1cccc(NC(=S)NC(=O)c2cccs2)c1,?,-11%,-28%,2%,-9%,-24
COc1ccc(C(=O)Nc2c(-c3ccccc3)nc3ccccn23)c(OC)c1,?,-2%,?,·,0%,-5
Cc1csc2nc(COC(=O)c3ccc(Cl)c([N+](=O)[O-])c3)cc(=O)n12,?,-17%,?,-4%,-7%,11
Cc1ccc(CN(C)C(=O)COC(=O)CSc2ccc([N+](=O)[O-])cc2)cc1,16µM*,0%,?,6%,3%,4
CC(C)c1cc(NC(=O)CCl)on1,9.2µM*,?,13µM*,4%,-50%,-79*
COc1ccc(COC(=O)N/N=C2/C[C@@H](O)[C@@H](O)[C@@H]3[C@@H]4C(=O)N(C(C)(C)C)C(=O)[C@H]4CC[C@H]23)cc1,·,·,·,5%[21 µM],·,·
CN(C)c1ccc(/C=C/c2cc(/C=C/c3ccc(N(C)C)cc3)c3ccccc3n2)cc1,11µM*,27%,?,·,-6%,·
CCNc1ncc2nc(CCc3ccccc3)c(=O)n(CCOC)c2n1,-15%,·,10%,·,·,·
CCCn1c(-c2cccnc2Cl)nc2cc(Cl)c(Cl)cc21,?,-5%,15µM*,5%,-10%,7
COc1cc(C(=O)NNC(=O)C2CC2)cc(OC)c1OC,-18%,15%,-3%,2%,11%,-4
CCC1CN(CC(=O)NC(c2ccccn2)C(F)(F)F)Cc2cc(OC)ccc2O1 (centres undefined),-19%,·,-5%[9.04 µM],·,·,·
COc1ccccc1C(=O)Nc1c(-c2ccccc2)nc2ccccn12,?,12%,23µM*,·,-1%,-9
SMILES,TDP1 cell noCPT,TGFb SMAD3 inh,TDP1 cell CPT,TDP1 inh,HepG2 tox,IL-1B inflam inh
COC(=O)[C@]1(C)CCC[C@@]2(C)C3CC[C@]4(OC(C)=O)C[C@@]3(CCC21)CC4=O (some centres undefined),?,-16%,21µM*,1%,-24%,24
O=C(NC(=S)Nc1ccccc1N1CCN(C(=O)c2ccccc2)CC1)c1ccccc1F,18µM*,?,16µM*,5%,0%,i
CCN(CC)CCN1C(=O)C(=O)/C(=C(/O)c2c(C)[nH]c(C(=O)OC)c2C)C1c1ccc(C)o1 (centres undefined),-6%,-7%,5%,3%,-29%,16
O=C(Nc1cccc(F)c1)c1ccccc1,0%,-24%,-29%,2%,-5%,-12
Cc1cc(C(=O)C(=O)N(C)C)c(C)n1-c1ccc(Cl)c(Cl)c1,21µM*,?,?,4%,-6%,6
CCCC(NC(=O)CCc1c(C)c2cc3c(-c4ccccc4)coc3cc2oc1=O)C(=O)O (centres undefined),11%,-2%,-10%,·,-15%,31
Cc1ccc2c(C)nc(Nc3nc(CSc4nnc(C)s4)cc(=O)[nH]3)nc2c1,20µM*,-15%,11µM*,5%,-34%,?
CN(C(=O)C(=O)Nc1ccc2nc3n(c(=O)c2c1)CCCCC3)c1cccc(C(F)(F)F)c1,-1%,?,4%,0%,-19%,·
COC(=O)COc1ccc(C(=O)Cn2c(NCCCO)nc3ccccc32)cc1,-7%,0%,-4%,·,27%,-93*
CCN(CC)S(=O)(=O)c1ccc(C(=O)NC(=S)N(CCC#N)Cc2cccnc2)cc1,3%,-8%,-4%,5%,-16%,32
CCOc1ccccc1C(=O)N1CCc2cc(OC)c(OC)cc2C1COc1ccc(OC)cc1 (centres undefined),21µM*,11%,?,10%,-4%,·
Cc1ccc(S(=O)(=O)c2nc(S(=O)(=O)c3ccc(C)cc3)c(NC(C)C)s2)cc1,?,-8%,16µM*,9%,2%,·
Cc1cc(-n2c(C)cc(C(=O)COc3ccc(F)c(F)c3)c2C)no1,21µM*,-1%,23µM*,5%,-11%,-24
CCOc1ccccc1NC(=S)N(Cc1cc2ccc(C)cc2[nH]c1=O)CC1CCCN1CC (centres undefined),26µM*,?,21µM*,-3%,-44%,-22
Cc1ccc(O)c(-c2cc(C(=O)Nc3ccc(S(=O)(=O)Nc4nc(C)cc(C)n4)cc3)[nH]n2)c1,-26%,14%,1%,3%,-26%,33
